Data from the supplement of paper PMC10981050.
Several values for one entry are separate records, joined by “and”; a condition that tells them apart may be missing. Equal values may be shown once. Where a name gives a salt, the structure may show the parent alone.

Experiments:
Assay in all cases: cell viability relative to vehicle control; higher = less cytotoxic
Conditions in all cases: 10 µM
[1] = tested on: K562
Summary of the method: (§1)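 Each screen used CRISPR-edited mutant and wild-type clones from four leukaemia lines. Compounds were acoustically dispensed at a single 10 µM dose, and CellTiter-Glo luminescence was read after 48 h with the supernatant first removed. Viability was analysed in Genedata Screener and given as percent of the on-plate vehicle control.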

[2] = tested on: MARIMO
Summary of the method: as §1

[3] = tested on: MOLM14
Summary of the method: as §1

[4] = tested on: OCI-AML2
Summary of the method: as §1

SMILES	cell viability ([1]; SRSF2 genotype: SRSF2 P95H/wt)	cell viability ([1]; SRSF2 genotype: SRSF2 wt/wt)	cell viability ([2]; SRSF2 genotype: SRSF2 P95H/wt)	cell viability ([2]; SRSF2 genotype: SRSF2 wt/wt)	cell viability ([3]; SRSF2 genotype: SRSF2 P95H/wt)	cell viability ([3]; SRSF2 genotype: SRSF2 wt/wt)	cell viability ([4]; SRSF2 genotype: P95H/wt)	cell viability ([4]; SRSF2 genotype: wt/wt)
NS(=O)(=O)c1cc2c(cc1Cl)NC(C(Cl)Cl)NS2(=O)=O (stereo not given) [Trichlormethiazide (Achletin)]	102% and 101%	102%	108%	99.7%	94.7%	106%	112%	110%
CC(=O)OC1CCC2C3CCc4cc(O)ccc4C3CCC12C (stereo not given)	96.5% and 85%	90.6%	85.8%	98.9%	96.9%	96.2%	87.7%	96.1%
O=c1c(O)c(-c2ccc(O)cc2O)oc2cc(O)cc(O)c12 [Morin hydrate (Aurantica)]	94.3% and 106%	106%	108%	108%	107%	107%	107%	102%
CC(C)n1c([C@H](C)Nc2ncnc(N)c2C#N)cc2cccc(-c3ccc(=O)n(C)c3)c2c1=O	71.2% and 78.7%	68.5%	46.7%	34%	20.9%	22.6%	5.13%	19.1%
CC(=O)CCC=C(C)CCC=C(C)CCC=C(C)CCC=C(C)C [Teprenone]	94.5% and 91.8%	92.9%	80.2%	95.6%	86.8%	96.5%	77.7%	84.9%
O=c1ccc2ccc(O)cc2[nH]1 [7-Hydroxycarbostyril]	95.8% and 92.9%	101%	95.4%	101%	95%	101%	91.2%	107%
COc1c(-c2ccc3cc(NS(C)(=O)=O)ccc3c2)cc(-n2ccc(=O)[nH]c2=O)cc1C(C)(C)C [S5402 Dasabuvir(ABT-333).cdx]	84% and 86.8%	80.6%	82%	89.6%	88.3%	97.3%	90.5%	90.5%
NC(=O)c1ccc[n+]([O-])c1 [Nicotinamide N-oxide]	110%	111%	107%	109%	98.7%	105%	112%	101%
O=C(Nc1cccc(Nc2ncc(Br)c(NCCc3cnc[nH]3)n2)c1)N1CCCC1	46.5% and 64.2%	47.1%	49.8%	45.4%	5.3%	3.38%	4.66%	10.9%
Nc1nccc(Oc2ccc(NC(=O)c3c[nH]cc(-c4ccc(F)cc4)c3=O)cc2F)c1Cl	76.3% and 90.6%	80.8%	96.2%	110%	19.9%	14.8%	41.8%	43.6%
Cc1c(OCC(F)(F)F)ccnc1C[S+]([O-])c1nc2ccccc2[nH]1 (stereo not given) [Lansoprazole]	98% and 96.2%	90%	98.6%	104%	103%	95.5%	91.7%	102%
CC(=O)OCC(=O)[C@@]1(O)CC[C@H]2[C@@H]3CCC4=CC(=O)CC[C@]4(C)[C@H]3C(=O)C[C@@]21C [Cortisone acetate (Cortone)]	110% and 108%	118%	118%	109%	112%	112%	117%	109%
Nc1nc2c(ncn2COCCO)c(=O)[nH]1 [Acyclovir (Aciclovir)]	98% and 101%	95.1%	99.2%	98.3%	103%	99.1%	105%	102%
O=C(c1ccc(Nc2nccc(-c3cc4ccccc4s3)n2)cc1)N1CCC(N2CCCC2)CC1	1.53% and 1.22%	1.15%	0.47%	0.54%	0.29%	0.3%	0.25%	0.35%
CC(C)C[C@@H]1NC(=O)[C@@H](C(C)C)NC(=O)[C@@H]2CCCN2C(=O)[C@@H](CC(=O)O)NC(=O)[C@@H](Cc2c[nH]c3ccccc23)NC1=O	101% and 105%	97%	101%	108%	99%	101%	103%	103%
CN1C(C(=O)Nc2ccccn2)=C(O)c2sccc2S1(=O)=O [Tenoxicam(Mobiflex)]	105% and 103%	102%	107%	112%	98.4%	106%	95.5%	105%
C[C@@H]1COC(Nc2ccc3ncnc(Nc4ccc(OCc5nccs5)c(Cl)c4)c3c2)=N1 [Varlitinib]	86.5% and 83.2%	88.1%	89.2%	109%	91.7%	96.3%	87%	88.2%
Cc1ccc(S(=O)(=O)NC(=O)NN2CC3CCCC3C2)cc1 (stereo not given) [Gliclazide (Diamicron)]	95.8% and 105%	109%	106%	111%	103%	106%	113%	101%
CC1=C(C(=O)Nc2cc3cn[nH]c3cc2F)C(c2ccc(C(F)(F)F)cc2)CC(=O)N1 (stereo not given)	99.9% and 96.7%	95.3%	89.1%	98.6%	36.8%	91.7%	23.6%	42.9%
Cc1cc(-c2ccc(/N=N/c3ccc4c(S(=O)(=O)O)cc(S(=O)(=O)O)c(N)c4c3O)c(C)c2)ccc1/N=N/c1ccc2c(S(=O)(=O)O)cc(S(=O)(=O)O)c(N)c2c1O [Evans Blue]	66.2% and 64.2%	62.8%	63.8%	72.2%	67.4%	64.7%	66.2%	67.6%

SMILES	cell viability ([1]; SRSF2 genotype: SRSF2 P95H/wt)	cell viability ([1]; SRSF2 genotype: SRSF2 wt/wt)	cell viability ([2]; SRSF2 genotype: SRSF2 P95H/wt)	cell viability ([2]; SRSF2 genotype: SRSF2 wt/wt)	cell viability ([3]; SRSF2 genotype: SRSF2 P95H/wt)	cell viability ([3]; SRSF2 genotype: SRSF2 wt/wt)	cell viability ([4]; SRSF2 genotype: P95H/wt)	cell viability ([4]; SRSF2 genotype: wt/wt)
COc1nc(N)nc2c1ncn2[C@@H]1O[C@H](CO)[C@@H](O)[C@@H]1O [Nelarabine (Arranon)]	98.2% and 96.9%	99.6%	95.5%	91.2%	90.7%	93.5%	94.7%	94.5%
Clc1ccccc1C(c1ccccc1)(c1ccccc1)n1ccnc1 [Clotrimazole (Canesten)]	92.1% and 91.2%	75.9%	81.5%	87.3%	89.4%	84.6%	77.4%	90%
COc1ccc(-c2cc(=O)c3c(O)c(OC)c(O)c(OC)c3o2)cc1 [Lysionotin]	104% and 98%	98.9%	97.9%	114%	64%	76.8%	74.8%	83%
COc1cc2c(Oc3ccc4[nH]c(C)cc4c3F)ncnc2cc1OCCCN1CCCC1 [Cediranib (AZD2171)]	4.41% and 2.97%	11.7%	55.1%	48.3%	2.27%	1.47%	9.24%	21.7%
CCCCc1ccc(O)cc1O [4-Butylresorcinol]	99.6% and 85.8%	91.2%	90.6%	102%	86.5%	93.8%	85.7%	88.9%
Cc1ccc(-n2sc(=O)n(Cc3ccc(F)cc3)c2=O)cc1	78.6% and 73.5%	78%	67.2%	72.6%	47.6%	61.8%	50.6%	50.9%
C#C[C@]1(O)CC[C@H]2[C@@H]3CCC4=CC(=O)CC[C@@H]4[C@H]3C(=C)C[C@@]21CC [Etonogestrel]	82.9% and 75.4%	80.4%	78.6%	88.8%	84.9%	89.9%	88%	88.3%
O=C1c2c(O)ccc(O)c2C(=O)c2c(NCCNCCO)ccc(NCCNCCO)c21 [Mitoxantrone 2HCl]	3.59% and 6.17%	3.76%	4.5%	1.79%	0.19%	0.15%	0.48%	7.36%
CCOc1ccccc1OCCN[C@H](C)Cc1ccc(OC)c(S(N)(=O)=O)c1 [Tamsulosin hydrochloride]	102% and 97.9%	98.3%	96.9%	107%	98.5%	103%	92.7%	104%
C[C@@]12C[C@@]3(O)O[C@@H](O1)[C@]1(COC(=O)c4ccccc4)[C@@H]3C[C@]12O[C@@H]1O[C@H](COC(=O)c2ccccc2)[C@@H](O)[C@H](O)[C@H]1O [Benzoylpaeoniflorin]	99.7% and 101%	93.4%	96.2%	96.7%	104%	97.8%	93.9%	102%
CCCCCCOC(=O)NC(=N)c1ccc(NCc2nc3cc(C(=O)N(CCC(=O)OCC)c4ccccn4)ccc3n2C)cc1 [BIBR-1048 (Dabigatran)]	67% and 66.3%	67.2%	55.2%	55%	0.49%	0.53%	55%	35.7%
CC(C)=CCC[C@](C)(O[C@@H]1O[C@H](CO)[C@@H](O)[C@H](O)[C@H]1O)[C@H]1CC[C@]2(C)[C@@H]1[C@H](O)C[C@@H]1[C@@]3(C)CC[C@H](O)C(C)(C)[C@@H]3[C@@H](O[C@@H]3O[C@H](CO)[C@@H](O)[C@H](O)[C@H]3O[C@@H]3OC[C@@H](O)[C@H](O)[C@H]3O)C[C@]12C [Notoginsenoside R1]	98.4% and 101%	94.8%	106%	104%	106%	103%	94.6%	96.7%
COc1ccc(C2=N[C@@H](c3ccc(Cl)cc3)[C@@H](c3ccc(Cl)cc3)N2C(=O)N2CCNC(=O)C2)c(OC(C)C)c1 [Nutlin-3]	91.4% and 99.4%	89.2%	87.4%	93.3%	0.14%	1.06%	9.37%	32.1%
C#CC[C@H](c1nc2cc(Cl)ccc2c(=O)n1Nc1ccccc1)N(CCCN)C(=O)c1cccc(Cl)c1F	0.47% and 0.44%	0.4%	0.46%	0.55%	0.39%	0.42%	0.41%	0.45%
O=C(Nc1cnn2ccc(N3CCC[C@@H]3c3cc(F)ccc3F)nc12)N1CC[C@H](O)C1 [LOXO-101(sulfate)]	104% and 105%	104%	113%	118%	97.6%	104%	98.2%	104%
CNS(=O)(=O)CCc1ccc2[nH]cc(C3CCN(C)CC3)c2c1 [Naratriptan HCl]	104% and 100%	104%	97.3%	110%	107%	104%	102%	113%
COC(=O)/C=C/C(=O)OC [Dimethyl Fumarate]	101% and 108%	94.7%	103%	95.6%	102%	99.5%	111%	110%
O=C(Nc1ccc(O)cc1)c1ccccc1O [Osalmid]	98.1% and 108%	98.3%	93%	95.8%	107%	109%	99%	87.3%
O=C(Nc1ccc(OC(F)(F)F)cc1)c1sccc1NCc1ccnc2ccccc12	44.9% and 48.7%	43.4%	49.2%	42.3%	39%	29.1%	24%	27.2%
CNCC[C@H](Oc1cccc2ccccc12)c1cccs1 [Duloxetine HCl (Cymbalta)]	45.7% and 60.1%	54.7%	55%	61.4%	55.9%	70.9%	46.2%	53.5%
